CHT allo act: allosteric activators of human choline transporter CHT; AID 488977; CHT-expressing cells, membrane potential dye, choline EC20; stronger effect = higher value; LV-AA mutant CHT in HEK293 cells; actives 0.49% (n = 310,000); Q9GZV3; B-score at 10 µM;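 active = initial fluorescence not abnormally high and integrated response B-score, plate-corrected, over 3 SD above library mean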
Target sequence (Q9GZV3 whole entry, looked up): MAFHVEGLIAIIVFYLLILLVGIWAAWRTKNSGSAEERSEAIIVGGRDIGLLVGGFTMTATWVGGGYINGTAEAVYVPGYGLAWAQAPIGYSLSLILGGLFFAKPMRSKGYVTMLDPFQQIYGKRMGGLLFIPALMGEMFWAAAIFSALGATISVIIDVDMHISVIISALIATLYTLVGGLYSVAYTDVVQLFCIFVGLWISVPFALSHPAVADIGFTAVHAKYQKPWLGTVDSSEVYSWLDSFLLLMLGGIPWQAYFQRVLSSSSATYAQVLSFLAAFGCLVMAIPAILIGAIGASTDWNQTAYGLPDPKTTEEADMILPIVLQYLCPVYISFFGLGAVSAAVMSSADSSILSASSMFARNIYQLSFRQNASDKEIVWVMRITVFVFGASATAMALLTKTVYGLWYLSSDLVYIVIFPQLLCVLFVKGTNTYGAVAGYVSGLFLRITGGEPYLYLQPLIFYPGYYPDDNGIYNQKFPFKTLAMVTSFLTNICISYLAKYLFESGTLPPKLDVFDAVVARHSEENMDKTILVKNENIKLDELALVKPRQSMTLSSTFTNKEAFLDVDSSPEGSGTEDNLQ
GPR7 antag: human neuropeptides B/W receptor 1 antagonism; GPR7-expressing cells, fluorescence antagonist assay; inhibition, % at 4.4 µM; actives 1.1% (n = 290,000); AID 1861; in the data active = inhibition above about 16%, passing the limit was not always enough;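 note: cells stimulated with the agonist NPW; 0% = agonist with vehicle and 100% = vehicle without agonist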
CHT inh: human CHT choline transport inhibition; Q9GZV3; CHT-expressing cells, membrane potential dye, choline response; stronger effect = lower value; B-score at 10 µM; actives 0.86% (n = 310,000); AID 488975;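 active = B-score over 3 SD under the library average, and starting fluorescence ratio not unusually high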;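 note: choline stimulus applied at its EC90 after an EC20 pre-addition; B-score computed on integrated fluorescence ratio after choline addition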
Kir21 inh: inhibitors of mouse Kir2.1 inward-rectifier potassium channel | P35561 | HEK293-Kir2.1, FluxOR thallium flux fluorescence; stronger effect = lower value | B-score at 10 µM | actives 0.85% (n = 310,000);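 active = fluorescence ratio B-score at or below minus 3 SD of library scores, with starting-brightness B-score within 2 SD, cut at about -4.2 in these data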;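 note: channel flux triggered by added potassium and thallium sulfate stimulus; B-score of peak minus minimum fluorescence over baseline after thallium stimulus; more negative B-score means stronger Kir2.1 block with less thallium influx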
ANO1 block: blocks the mouse calcium-activated chloride channel TMEM16A. normalized B-score (activity score, 25-100; higher = stronger inhibition) at 10 µM. Q8BHY3. actives 1.2% (n = 310,000). AID 588511. HEK293 TMEM16A/YFP iodide influx fluorescence, ionomycin;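 active = ratio plate-corrected score three or more library SD toward inhibition, starting fluorescence score within five deviations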;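 note: score derived from kinetic fluorescence span divided by baseline fluorescence per well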
TMEM16A act: activates or potentiates the mouse TMEM16A chloride channel; Q8BHY3; HEK293 TMEM16A/YFP-H148Q/I152L, iodide quench fluorescence; stronger effect = lower value; B-score at 10 µM; actives 0.3% (n = 340,000); AID 623877;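 active = fluorescence-ratio B-score plate-corrected deviation score at least 3 library SD below zero, with starting fluorescence score within 5 deviations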;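 note: channel opened by trigger with iodide after compound preincubation; score built on the fluorescence ratio of max minus min over baseline; more negative score means more quench and so TMEM16A activation or potentiation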
* = called active by the depositor; i = inactive; / = no result given. Compounds with a hit are over-represented: about 3.7% of the library has one in this group of screens.

SMILES	CHT allo act	GPR7 antag	CHT inh	Kir21 inh	ANO1 block	TMEM16A act
O=C(Cc1cccs1)N=Nc1c(O)[nH]c2ccccc12	i	3.6	i	0.18	i	i
Cc1cc(C(C)(C)C)ccc1OCCn1ccnc1	i	13.1	i	0.09	i	i
Cn1c(=O)[nH]c(=O)c2c1nc(NCCc1ccccc1)n2CC(O)COc1ccccc1 (stereo not drawn)	i	-7.2	i	-0.84	i	-51*
O=[N+]([O-])c1cccc(-c2nc(-c3cccs3)c(-c3cccs3)[nH]2)c1	i	-4.3	i	-0.09	i	i
COc1ccc(S(=O)(=O)N(C)C[C@H]2Oc3c(NC(=O)Nc4c(C)noc4C)cccc3C(=O)N([C@@H](C)CO)C[C@H]2C)cc1	/	/	/	/	/	i
CC(C)(C)OC(=O)N1CCC[C@H]1C(=O)NCc1ccc(Cl)cc1Cl	i	-6.5	i	0.33	i	i
CCN(CC)CCNC(=O)Cn1cnc2sc(C)c(S(=O)(=O)N3CC(C)CC(C)C3)c2c1=O (stereo not drawn)	i	-9.6	i	0.17	i	i
COCCCNC(=O)N1c2ccccc2Sc2ccccc21	i	-12.2	i	-3.34	i	i
Cn1c(C(=O)NC2CCCCC2)cc2c(=O)n(C)c3ccccc3c21	i	1.6	i	-1.95	i	i
O=C(Cn1nc2n(c1=O)-c1ccccc1SC2)N/N=C/c1cccs1	i	-12.6	i	0	i	i
Cc1cc(NC(=O)CCC2CCCCC2)no1	i	12.9	i	-0.78	i	i
Cc1cc(CNC(=O)Cc2c(F)cccc2Cl)nn1C	i	19.3*	i	1.94	i	i
O=C(c1cc([N+](=O)[O-])ccc1Cl)N1CCc2ccccc21	i	-9.8	i	-2.32	i	i
O=C(NC1=NC2CCCCC2N1)c1ccccc1 (stereo not drawn)	i	-8.4	i	/	i	-6.59*
CCS(=O)(=O)N1CCC(C(=O)Oc2ccc(Cl)cc2)CC1	i	-12.2	i	-1.34	i	i
Cc1ccc(S(=O)(=O)N2CCN=C2SCc2cccnc2)cc1	i	-0.5	i	-4.81*	i	i
CC(=O)C1=C(O)C(=O)N(c2ccc(C(=O)O)cc2)C1c1ccccc1 (stereo not drawn)	i	-9.0	i	0.1	i	-13.8*
CC1CN(c2oc(-c3ccccc3Cl)nc2C#N)CC(C)O1 (stereo not drawn)	i	-18.9	i	-0.02	i	i
CCn1c(SCC(N)=O)nc2sc3c(c2c1=O)CCN(C)C3	7.91*	-1.6	i	-1.14	i	i
NS(=O)(=O)c1ccc(-c2cccc(/C=C3\SC(=O)NC3=O)c2)cc1	i	-5.6	i	1.3	i	-4.86*
Cc1ccccc1N=C1c2cc([N+](=O)[O-])ccc2-c2ncccc21	9.66*	4.7	i	-0.44	i	i
S=C(Nc1ccc(Cl)cc1)NC1CCN(Cc2ccccc2)CC1	i	9.6	i	-4.67*	i	i
CC(=O)NCCc1nc2cc(NC(=O)COc3ccc(C)cc3)ccc2n1C	i	-8.7	i	-0.01	i	i
CCOC(=O)CN1CC23C=CC(O2)C(C(=O)NCCc2ccccc2)C3C1=O (stereo not drawn)	i	-6.8	i	0.53	i	-10.6*
CN1CCN(CC(=O)N2c3ccccc3C(C)(c3ccccc3)CC2(C)C)CC1 (stereo not drawn)	i	-4.4	i	-6.19*	i	i
SMILES	CHT allo act	GPR7 antag	CHT inh	Kir21 inh	ANO1 block	TMEM16A act
CCC(C(=O)NCCCN(CC)Cc1ccccc1)n1nc(C)c2sc3ccccc3c2c1=O (stereo not drawn)	i	1.0	i	-9.54*	i	i
COc1ccc(-c2c3c(=O)n(C)c(=O)n(C)c3c3nnc4ccccc4n23)cc1	/	-8.0	/	/	/	/
CN1C2=C(C(=O)CC(C)(C)C2)C(c2cccs2)C2=C1CC(C)(C)CC2=O	i	/	i	-0.35	i	i
CC(=O)Nc1cccc(-c2csc(Nc3cc(C)ccn3)n2)c1	i	10.8	i	2.61	25*	i
N#CC1=C(N)Oc2cc(N)ccc2C1c1ccccc1Cl (stereo not drawn)	i	-0.7	i	-0.05	i	i
Cc1ccc(CC(=O)Nc2cccnc2)cc1	i	2.1	i	-0.09	i	i
